This note sets out measurements from PubChem BioAssay (EPA / NIEHS).

The subject of assay [1] is Sodium/Iodide Symporter (NIS), SLC5A5 (gene 6528). The assay can be described thus: CPHEA_Stoker_NIS_Inhibition_RAIU: CPHEA's Radioactive Iodide Uptake (RAIU) Assay for Sodium/Iodide Symporter (NIS) Inhibition, Stoker and Laws Labs (AID 2283841). In short, it runs like this:
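hNIS-HEK293T-EPA cells incubated 2 h at room temperature with compound (0.001–100 uM, 0.5% DMSO) and 329 pM final 125I in HBSS/10 mM HEPES, pH 7.4. Intracellular 125I counted; normalised to DMSO maximal uptake, triplicate, three biological replicates.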

Assay [2] addresses chicken Estrogen Receptor (ERa), ESR1 (gene 396099) (UniProt P06212). The assay can be described thus: ATG_chERa_XSP2: Attagene TRANS-FACTORIAL Multi-Species (XSP2) HepG2 Assay for chicken Estrogen Receptor (ERa) (AID 2283817).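 Further: actives raise reporter signal above DMSO so AC50 reflects ER activation.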 In short, it runs like this:
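HepG2 cells transiently transfected with multiplexed GAL4-UAS reporter units expressing chimeric chicken ERa-Gal4; 24 h compound exposure. Reporter mRNA measured by RT-PCR with 6-FAM labelling, HpaI digestion and capillary electrophoresis; gain-of-signal fitted versus DMSO.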

Assay [3] concerns zebrafish Estrogen Receptor (ER2b), gene 317733. In words: ATG_zfER2b_XSP2: Attagene TRANS-FACTORIAL Multi-Species (XSP2) HepG2 Assay for zebrafish Estrogen Receptor (ER2b) (AID 2283823).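 Further: fitted upward as reporter gain over DMSO so potency reflects activation.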 In short, it runs like this: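 Cells used were HepG2, transiently transfected with chimeric nuclear receptor-Gal4 reporter units. After 24 h of chemical treatment, reporter transcripts were amplified by RT-PCR, labelled and sized by capillary electrophoresis, with induction analysed relative to DMSO.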

Assay [4] has as its target Estrogen receptor (Homo sapiens) (UniProt P03372). The assay can be described thus: ATG_hERa_XSP2: Attagene TRANS-FACTORIAL Multi-Species (XSP2) HepG2 Assay for human Estrogen Receptor (ERa) (AID 2283827). In short, it runs like this:
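HepG2 cells transiently transfected with multiplexed GAL4-UAS reporters driven by chimeric receptor-Gal4 proteins, dosed 24 h with 3 nM 6-alpha-fluorotestosterone and 1.5 nM norgestrel present. Reporter mRNA by RT-PCR and capillary electrophoresis; gain-of-signal fit versus DMSO.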

The test system of assay [5] is frog Estrogen Receptor (ER2), gene 100174814. The assay can be described thus: ATG_frER2_XSP2: Attagene TRANS-FACTORIAL Multi-Species (XSP2) HepG2 Assay for frog Estrogen Receptor (ER2) (AID 2283828). In short, it runs like this: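 Human liver HepG2, transient MRTU transfection (TRANS format, exogenous NR–Gal4). 24 h cpd exposure. Total RNA → RT → PCR → FAM label → HpaI cut → CE. Positive direction vs DMSO.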

The target of assay [6] is mouse Peroxisome Proliferator-activated Receptor gamma (PPARg), Pparg (gene 19016) (UniProt P37238). In words: ATG_mPPARg_XSP2: Attagene TRANS-FACTORIAL Multi-Species (XSP2) HepG2 Assay for mouse Peroxisome Proliferator-activated Receptor gamma (PPARg) (AID 2283830).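 Further: hits are gains in reporter mRNA above DMSO so AC50 marks activation.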 In short, it runs like this:
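HepG2 cells transiently transfected with GAL4-UAS reporter units for chimeric NR-Gal4 proteins including mouse PPARg, exposed 24 h; medium contained 3 nM 6-alpha-fluorotestosterone and 1.5 nM norgestrel. Reporter mRNA quantified by RT-PCR, HpaI digestion and capillary electrophoresis, vs DMSO.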

For assay [7], the target named is Nuclear receptor subfamily 1 group I member 2 (Mus musculus) (UniProt O54915). In words: ATG_mPXR_XSP2: Attagene TRANS-FACTORIAL Multi-Species (XSP1) HepG2 Assay for mouse Pregnane X Receptor (PXR) (AID 2283831). In short, it runs like this:
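Reporter transcripts were quantified by RT-PCR, FAM primer extension, HpaI digestion and capillary electrophoresis after 24 h of chemical exposure in transiently transfected HepG2 cells carrying chimeric receptor-GAL4 constructs; DMSO served as baseline.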

Assay [8] has as its target zebrafish Thyroid Hormone Receptor alpha (TRa), thraa (gene 30670) (UniProt Q98867). The assay can be described thus: ATG_zfTRa_XSP2: Attagene TRANS-FACTORIAL Multi-Species (XSP1) HepG2 Assay for zebrafish Thyroid Hormone Receptor alpha (TRa) (AID 2283832).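 Further: actives raise zebrafish TRa-Gal4 reporter transcript above DMSO baseline.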 In short, it runs like this:
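Transient transfection of human HepG2 with GAL4-UAS reporter units, then 24 h chemical treatment. RNA isolated, reverse-transcribed, PCR-amplified, FAM-labelled, HpaI-digested and run on capillary electrophoresis. Gain-of-signal relative to DMSO.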

Assay [9] relates to zebrafish Peroxisome Proliferator-activated Receptor gamma (PPARg), gene 557037. The assay can be described thus: ATG_zfPPARg_XSP2: Attagene TRANS-FACTORIAL Multi-Species (XSP2) HepG2 Assay for zebrafish Peroxisome Proliferator-activated Receptor gamma (PPARg) (AID 2283833).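 Further: actives increase reporter signal over DMSO so AC50 reflects activation.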 In short, it runs like this:
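Multi-species TRANS format in HepG2, 24 h dosing; medium also contained 3 nM 6-alpha-fluorotestosterone and 1.5 nM norgestrel to stimulate androgen receptor. Zebrafish PPARg-GAL4 induced reporter mRNA was measured by RT-PCR/capillary electrophoresis.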

Assay [10] deals with turtle Thyroid Hormone Receptor, alpha (TRa), gene 101949057. In words: ATG_trTRa_XSP2: Attagene TRANS-FACTORIAL Multi-Species (XSP1) HepG2 Assay for turtle Thyroid Hormone Receptor, alpha (TRa) (AID 2283834).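 Further: hits raise reporter mRNA over the DMSO baseline so AC50 marks activators.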 In short, it runs like this:
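Transfection of HepG2 with multiple reporter transcription units, then chemical dosing for 24 h. Total RNA was reverse-transcribed, reporter sequences PCR-amplified and FAM-labelled, then sized by capillary electrophoresis. DMSO served as baseline.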

Assay [11] in a line: ATG_M_61_XSP2: Attagene TRANS-FACTORIAL Multi-Species (XSP2) HepG2 Assay for M61 Transcription Factor (Internal Marker) (AID 2283835; active means hit-call score of the fitted dose curve at least 0.9, where 1 is the maximum; inactive means score below 0.9;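 further: active means a rise in signal above the DMSO baseline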). In short, it runs like this: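 HepG2 cells transiently transfected with multiple GAL4-UAS reporter units; 3 nM 6-alpha-fluorotestosterone and 1.5 nM norgestrel present to stimulate androgen receptor. After 24 h compound exposure, reporter mRNA measured by RT-PCR and capillary electrophoresis fluorescence, gain-of-signal versus DMSO baseline.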

Assay [12] in a line: ATG_XTT_Cytotoxicity_XSP2: Cytotoxicity Assessment in the Attagene TRANS-FACTORIAL Multi-Species (XSP2) HepG2 Assay (AID 2283837). In short, it runs like this: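 HepG2 cells, transiently transfected with multiple reporter constructs, exposed to chemical for 24 h. Cell number assessed with XTT fluorescence read-out; loss of signal fitted relative to DMSO.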
In assay [13] the target is human Thyroid hormone Receptor alpha (TRa), THRA (gene 7067) (UniProt P10827). The assay can be described thus: ATG_hTRa_XSP2: Attagene TRANS-FACTORIAL Multi-Species (XSP2) HepG2 Assay for human Thyroid hormone Receptor alpha (TRa) (AID 2283838). In short, it runs like this:
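HepG2 cells were transiently transfected with GAL4-UAS reporter units for chimeric human TRa-Gal4 and dosed for 24 hours, with 3 nM 6-alpha-fluorotestosterone and 1.5 nM norgestrel present. Reporter mRNA was quantified by RT-PCR, FAM labelling and capillary electrophoresis, with gain of signal fitted versus DMSO.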

Assay [14] addresses frog Thyroid hormone Receptor alpha (TRa), thra-a (gene 397942) (UniProt P15204). In words: ATG_frTRa_XSP2: Attagene TRANS-FACTORIAL Multi-Species (XSP2) HepG2 Assay for frog Thyroid hormone Receptor alpha (TRa) (AID 2283839). In short, it runs like this:
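Transfect HepG2 with multiple reporter units (GAL4-UAS), dose chemical, incubate 24 h. Isolate RNA, reverse-transcribe, PCR-amplify reporter, label with 6-FAM by primer extension, digest with HpaI, run capillary electrophoresis; induction scored against DMSO.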

The target of assay [15] is human Thyroid hormone Receptor beta (TRb), THRB (gene 7068) (UniProt P10828). The assay can be described thus: ATG_hTRb_XSP2: Attagene TRANS-FACTORIAL Multi-Species (XSP2) HepG2 Assay for human Thyroid hormone Receptor beta (TRb) (AID 2283840).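 Further: actives raise reporter mRNA so potency reflects agonist-like gain of signal.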 In short, it runs like this: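 Transient transfection of human HepG2 with multi-species NR-Gal4/GAL4-UAS reporter constructs; 24 h compound treatment; RNA isolation, reverse transcription, PCR and HpaI digest; capillary electrophoresis of labeled fragments; activity fitted upward versus DMSO.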
Chain of human Thyroid hormone Receptor beta (TRb), THRB (gene 7068) (P10828 whole entry, looked up, the tested form may be a part): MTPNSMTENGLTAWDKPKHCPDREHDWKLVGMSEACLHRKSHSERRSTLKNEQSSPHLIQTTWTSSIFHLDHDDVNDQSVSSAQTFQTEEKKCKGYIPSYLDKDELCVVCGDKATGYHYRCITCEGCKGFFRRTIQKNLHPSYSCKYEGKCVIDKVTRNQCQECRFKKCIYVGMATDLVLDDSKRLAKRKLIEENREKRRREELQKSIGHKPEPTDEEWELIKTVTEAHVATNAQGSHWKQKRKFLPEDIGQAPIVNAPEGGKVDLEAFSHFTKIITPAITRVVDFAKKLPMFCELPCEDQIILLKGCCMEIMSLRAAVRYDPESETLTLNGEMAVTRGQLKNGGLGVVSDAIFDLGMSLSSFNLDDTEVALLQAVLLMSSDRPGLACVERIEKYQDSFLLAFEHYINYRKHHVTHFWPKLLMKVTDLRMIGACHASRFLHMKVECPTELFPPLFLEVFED

The nature of assay [16]: CPHEA_Stoker_NIS_Cytotoxicity: Cytotoxicity Assessment for CPHEA's Radioactive Iodide Uptake (RAIU) Assay for Sodium/Iodide Symporter (NIS) Inhibition, Stoker and Laws Labs (AID 2283897).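 On AC50: active means loss of ATP signal versus DMSO meaning cytotoxicity.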 In short, it runs like this:
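hNIS-HEK293T-EPA cells, human NIS expressed in HEK293T, treated 2 h with chemicals (0.001–100 uM, 0.5% final DMSO). ATP content read by CellTiter-Glo luminescence; loss of signal analysed relative to DMSO.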

Assay [17] deals with chicken Androgen Receptor (AR), gene 422165. In words: ATG_chAR_XSP2: Attagene TRANS-FACTORIAL Multi-Species (XSP2) HepG2 Assay for chicken Androgen Receptor (AR) (AID 2283819).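 Further: hits raise reporter mRNA above DMSO so potency is for activation.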 In short, it runs like this: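 HepG2 cells transiently transfected with chicken AR–GAL4 chimeric reporter constructs, stimulated with 3 nM 6-alpha-fluorotestosterone plus 1.5 nM norgestrel, dosed 24 h. Reporter mRNA quantified by RT-PCR and capillary electrophoresis; gain of signal fitted versus DMSO.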

Several values for one entry are separate records, joined by “and”; a condition that tells them apart may be missing. Identical values can stand only once. Inconclusive results are not listed. Where a structure was tested more than once in an assay, its records may differ in their call. Activity calls are given as the source filed them. How the source made its calls, unless noted: active means hit-call score of the fitted dose curve at least 0.9, where 1 is the maximum; inconclusive means response in the unintended direction; inactive means score below 0.9.

The AC50 is the concentration at which the activity in the assay is half-maximal.

Chain of Nuclear receptor subfamily 1 group I member 2 (Mus musculus) (O54915 whole entry, looked up, the tested form may be a part): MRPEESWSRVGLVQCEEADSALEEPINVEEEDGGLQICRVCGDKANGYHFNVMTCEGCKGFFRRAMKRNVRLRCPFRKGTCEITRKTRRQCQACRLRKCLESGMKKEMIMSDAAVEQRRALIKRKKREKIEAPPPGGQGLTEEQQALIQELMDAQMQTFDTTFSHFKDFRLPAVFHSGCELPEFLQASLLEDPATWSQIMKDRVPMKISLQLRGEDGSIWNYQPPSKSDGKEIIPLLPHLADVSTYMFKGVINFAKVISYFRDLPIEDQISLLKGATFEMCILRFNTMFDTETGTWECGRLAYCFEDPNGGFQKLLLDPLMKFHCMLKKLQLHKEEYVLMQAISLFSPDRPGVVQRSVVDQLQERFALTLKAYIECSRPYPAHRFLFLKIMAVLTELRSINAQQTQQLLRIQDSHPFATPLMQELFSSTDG
Chain of chicken Estrogen Receptor (ERa), ESR1 (gene 396099) (P06212 whole entry, looked up, the tested form may be a part): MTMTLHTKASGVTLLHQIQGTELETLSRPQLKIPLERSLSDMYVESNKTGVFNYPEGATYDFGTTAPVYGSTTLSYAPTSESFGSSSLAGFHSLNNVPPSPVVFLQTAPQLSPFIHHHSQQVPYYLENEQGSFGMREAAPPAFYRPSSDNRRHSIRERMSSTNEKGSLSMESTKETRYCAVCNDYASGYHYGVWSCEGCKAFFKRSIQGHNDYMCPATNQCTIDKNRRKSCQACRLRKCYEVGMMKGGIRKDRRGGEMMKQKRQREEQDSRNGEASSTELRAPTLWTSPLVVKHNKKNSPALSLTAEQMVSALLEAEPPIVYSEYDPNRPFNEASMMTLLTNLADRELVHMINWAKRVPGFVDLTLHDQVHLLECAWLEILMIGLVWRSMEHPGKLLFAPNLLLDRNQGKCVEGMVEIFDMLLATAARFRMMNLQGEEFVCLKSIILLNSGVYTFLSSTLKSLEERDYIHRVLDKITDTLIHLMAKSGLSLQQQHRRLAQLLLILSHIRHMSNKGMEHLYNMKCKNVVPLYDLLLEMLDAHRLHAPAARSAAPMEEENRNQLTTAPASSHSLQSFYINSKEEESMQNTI
Chain of Estrogen receptor (Homo sapiens) (P03372 whole entry, looked up, the tested form may be a part): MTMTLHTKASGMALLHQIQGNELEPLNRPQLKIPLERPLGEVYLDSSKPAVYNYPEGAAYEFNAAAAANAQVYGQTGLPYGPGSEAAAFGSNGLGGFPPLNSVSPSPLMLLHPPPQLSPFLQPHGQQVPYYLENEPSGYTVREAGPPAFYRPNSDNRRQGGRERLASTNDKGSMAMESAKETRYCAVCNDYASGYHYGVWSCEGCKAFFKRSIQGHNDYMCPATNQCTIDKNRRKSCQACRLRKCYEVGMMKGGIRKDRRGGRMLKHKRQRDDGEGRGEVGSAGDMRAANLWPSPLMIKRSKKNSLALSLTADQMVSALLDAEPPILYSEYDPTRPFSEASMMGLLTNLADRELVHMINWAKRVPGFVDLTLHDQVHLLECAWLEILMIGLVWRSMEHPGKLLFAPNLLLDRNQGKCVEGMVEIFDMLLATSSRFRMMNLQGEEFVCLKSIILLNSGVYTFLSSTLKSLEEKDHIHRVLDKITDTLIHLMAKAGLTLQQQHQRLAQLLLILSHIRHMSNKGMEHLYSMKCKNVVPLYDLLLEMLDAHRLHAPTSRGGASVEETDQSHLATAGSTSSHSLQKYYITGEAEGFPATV
Chain of human Thyroid hormone Receptor alpha (TRa), THRA (gene 7067) (P10827 whole entry, looked up, the tested form may be a part): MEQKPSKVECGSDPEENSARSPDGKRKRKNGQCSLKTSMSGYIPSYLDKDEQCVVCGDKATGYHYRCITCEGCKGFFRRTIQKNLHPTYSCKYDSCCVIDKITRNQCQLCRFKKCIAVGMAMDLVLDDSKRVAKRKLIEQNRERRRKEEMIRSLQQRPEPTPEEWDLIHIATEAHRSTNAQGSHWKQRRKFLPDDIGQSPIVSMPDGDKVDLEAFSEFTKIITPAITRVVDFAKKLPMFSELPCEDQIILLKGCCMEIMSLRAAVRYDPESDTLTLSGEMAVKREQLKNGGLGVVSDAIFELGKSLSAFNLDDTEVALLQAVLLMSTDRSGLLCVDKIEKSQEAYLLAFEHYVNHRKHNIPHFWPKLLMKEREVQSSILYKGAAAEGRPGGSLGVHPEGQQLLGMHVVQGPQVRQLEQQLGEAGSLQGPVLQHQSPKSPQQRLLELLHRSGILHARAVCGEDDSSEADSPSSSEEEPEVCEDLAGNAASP
Chain of mouse Peroxisome Proliferator-activated Receptor gamma (PPARg), Pparg (gene 19016) (P37238 whole entry, looked up, the tested form may be a part): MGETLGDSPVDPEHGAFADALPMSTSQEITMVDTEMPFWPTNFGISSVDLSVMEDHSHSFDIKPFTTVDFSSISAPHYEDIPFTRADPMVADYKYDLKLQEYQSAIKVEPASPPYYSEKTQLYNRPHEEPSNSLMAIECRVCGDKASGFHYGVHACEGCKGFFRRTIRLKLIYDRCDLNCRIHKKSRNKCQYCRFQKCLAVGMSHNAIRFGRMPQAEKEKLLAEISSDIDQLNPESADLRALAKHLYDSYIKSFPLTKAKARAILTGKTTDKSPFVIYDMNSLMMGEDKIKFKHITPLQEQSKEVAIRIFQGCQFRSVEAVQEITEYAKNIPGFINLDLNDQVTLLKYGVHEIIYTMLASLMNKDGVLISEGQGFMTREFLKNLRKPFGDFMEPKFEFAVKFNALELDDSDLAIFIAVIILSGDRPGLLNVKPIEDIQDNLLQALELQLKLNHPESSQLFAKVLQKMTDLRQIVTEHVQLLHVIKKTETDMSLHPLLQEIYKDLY
Chain of zebrafish Thyroid Hormone Receptor alpha (TRa), thraa (gene 30670) (Q98867 whole entry, looked up, the tested form may be a part): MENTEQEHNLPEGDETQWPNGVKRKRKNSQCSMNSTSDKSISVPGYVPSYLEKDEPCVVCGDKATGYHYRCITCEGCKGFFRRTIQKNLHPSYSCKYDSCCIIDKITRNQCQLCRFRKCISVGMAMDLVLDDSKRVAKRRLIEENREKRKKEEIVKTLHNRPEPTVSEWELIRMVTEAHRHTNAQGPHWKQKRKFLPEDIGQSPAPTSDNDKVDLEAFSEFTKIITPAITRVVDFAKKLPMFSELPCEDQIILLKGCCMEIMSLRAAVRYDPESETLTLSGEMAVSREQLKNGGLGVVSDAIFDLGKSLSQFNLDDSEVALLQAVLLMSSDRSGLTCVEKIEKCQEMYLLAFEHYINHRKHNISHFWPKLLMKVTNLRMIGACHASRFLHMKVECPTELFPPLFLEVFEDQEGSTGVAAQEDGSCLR
Chain of frog Thyroid hormone Receptor alpha (TRa), thra-a (gene 397942) (P15204 whole entry, looked up, the tested form may be a part): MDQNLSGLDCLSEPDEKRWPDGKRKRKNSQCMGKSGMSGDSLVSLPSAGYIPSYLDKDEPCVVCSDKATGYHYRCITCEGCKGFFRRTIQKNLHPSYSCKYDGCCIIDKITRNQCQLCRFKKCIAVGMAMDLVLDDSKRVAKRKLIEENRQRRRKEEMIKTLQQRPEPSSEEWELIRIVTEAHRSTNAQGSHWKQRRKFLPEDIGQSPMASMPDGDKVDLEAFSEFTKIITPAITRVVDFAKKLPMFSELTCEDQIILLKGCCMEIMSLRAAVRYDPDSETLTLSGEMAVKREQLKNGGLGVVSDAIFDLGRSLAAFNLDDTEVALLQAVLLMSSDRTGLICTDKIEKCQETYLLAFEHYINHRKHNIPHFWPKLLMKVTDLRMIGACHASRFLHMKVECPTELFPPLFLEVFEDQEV

With `CC1(C)Cc2cccc(O)c2O1`, the result in [1] was inactive.
On to `CC(C)C1CCC(Cc2ccc(Cl)cc2)C1(O)Cn1cncn1` (stereo not given), for which the outcome in assay [2], in assay [4], in assay [5], in [6], in assay [8] and in [9] was inactive. Also, the compound was classed as inactive in assay [10], in assay [11], in assay [13], in [14] and in [15]. In addition, the AC50 in assay [3] is 14.6 µM (active) and 2.83 µM (active); in [4], 7.95 µM (active); in assay [5], 14.3 µM (active); in [6], 10.2 µM (active); in [7] it was 715 nM (active) and 257 nM (active); in assay [12], 42.8 µM (active). The AC50 in [1] is 20 µM (active); in assay [16], 87.6 µM (active).
For `C[C@H]1CCCC(=O)CCC/C=C/c2cc(O)cc(O)c2C(=O)O1`, the AC50 in assay [2] was 6.03 nM (active) and 1.45 nM (active); in [3], 27.1 nM (active) and 8.37 nM (active); in [4], 3.41 nM (active) and 1.59 nM (active); in assay [5], 0.00566 µM (active); in [16], 83.8 µM (active). Moreover, the outcome in [17], in [5], in assay [6], in assay [8], in assay [9] and in assay [10] was inactive. In addition, the compound was called inactive in [11], in assay [12], in [13], in [15] and in assay [1].
Consider `O=C(Nc1ccc2[nH]ccc2c1)c1cc2cc(F)ccc2n1Cc1cccc(F)c1`, for which the outcome in [1] and in assay [16] was inactive.
As to `CCOP(=S)(OCC)SCSP(=S)(OCC)OCC`, the outcome in [1] and in [16] was inactive.
In the case of `O=C(O)CCC(F)(C(F)(F)F)C(F)(F)F`, the outcome in [1] was inactive.
On to `CC1(C)CCC(Cc2ccc(Cl)cc2)C1(O)Cn1cncn1` (stereo not given), for which the AC50 in [2] is 3.58 µM (active); in assay [3], 27.5 µM (active); in assay [5], 26 µM (active); in assay [6] it was 70.1 µM (active); in assay [7], 2.82 µM (active). For the same compound, the compound was called inactive in assay [4], in assay [8], in [9], in assay [10], in assay [11] and in assay [13]. Moreover, the outcome in [15], in assay [1] and in assay [16] was inactive.
For `Fc1ccc(C2(Cn3cncn3)OC2c2ccccc2Cl)cc1` (stereo not given), the outcome in assay [1] and in assay [16] was inactive.
Turning to `C=C(C)C(=O)[O][Sn]([CH2]CCC)([CH2]CCC)[CH2]CCC`, the results for the AC50 in assay [1] and in assay [16] were 5.24 µM (active) and 1.25 µM (active), respectively.
In the case of `CC12CC1(C)C(=O)N(c1cc(Cl)cc(Cl)c1)C2=O` (stereo not given), the AC50 in assay [2] is 58.5 µM (active); in [3], 29.8 µM (active); in assay [5] it was 100 µM (active); in assay [7], 8.41 µM (active) and 6.41 µM (active); in assay [15] it was 63.2 µM (active). Further, the compound was classed as inactive in assay [2], in assay [3], in assay [5], in assay [6], in [8] and in assay [9]. The compound was called inactive in [10], in assay [11], in assay [13], in [14] and in [15].
